This note sets out measurements from PubChem BioAssay AID1117353 (Cheminformatics & Chemogenomics Research Group (CCRG), …, 2015).

Calls of active or inactive are those of the source. No stated cut-off is given here; in the data, active means inhibition above about 50%; inactive means the rest.

Chain of Vascular endothelial growth factor receptor 2 (Homo sapiens) (P35968 whole entry, looked up): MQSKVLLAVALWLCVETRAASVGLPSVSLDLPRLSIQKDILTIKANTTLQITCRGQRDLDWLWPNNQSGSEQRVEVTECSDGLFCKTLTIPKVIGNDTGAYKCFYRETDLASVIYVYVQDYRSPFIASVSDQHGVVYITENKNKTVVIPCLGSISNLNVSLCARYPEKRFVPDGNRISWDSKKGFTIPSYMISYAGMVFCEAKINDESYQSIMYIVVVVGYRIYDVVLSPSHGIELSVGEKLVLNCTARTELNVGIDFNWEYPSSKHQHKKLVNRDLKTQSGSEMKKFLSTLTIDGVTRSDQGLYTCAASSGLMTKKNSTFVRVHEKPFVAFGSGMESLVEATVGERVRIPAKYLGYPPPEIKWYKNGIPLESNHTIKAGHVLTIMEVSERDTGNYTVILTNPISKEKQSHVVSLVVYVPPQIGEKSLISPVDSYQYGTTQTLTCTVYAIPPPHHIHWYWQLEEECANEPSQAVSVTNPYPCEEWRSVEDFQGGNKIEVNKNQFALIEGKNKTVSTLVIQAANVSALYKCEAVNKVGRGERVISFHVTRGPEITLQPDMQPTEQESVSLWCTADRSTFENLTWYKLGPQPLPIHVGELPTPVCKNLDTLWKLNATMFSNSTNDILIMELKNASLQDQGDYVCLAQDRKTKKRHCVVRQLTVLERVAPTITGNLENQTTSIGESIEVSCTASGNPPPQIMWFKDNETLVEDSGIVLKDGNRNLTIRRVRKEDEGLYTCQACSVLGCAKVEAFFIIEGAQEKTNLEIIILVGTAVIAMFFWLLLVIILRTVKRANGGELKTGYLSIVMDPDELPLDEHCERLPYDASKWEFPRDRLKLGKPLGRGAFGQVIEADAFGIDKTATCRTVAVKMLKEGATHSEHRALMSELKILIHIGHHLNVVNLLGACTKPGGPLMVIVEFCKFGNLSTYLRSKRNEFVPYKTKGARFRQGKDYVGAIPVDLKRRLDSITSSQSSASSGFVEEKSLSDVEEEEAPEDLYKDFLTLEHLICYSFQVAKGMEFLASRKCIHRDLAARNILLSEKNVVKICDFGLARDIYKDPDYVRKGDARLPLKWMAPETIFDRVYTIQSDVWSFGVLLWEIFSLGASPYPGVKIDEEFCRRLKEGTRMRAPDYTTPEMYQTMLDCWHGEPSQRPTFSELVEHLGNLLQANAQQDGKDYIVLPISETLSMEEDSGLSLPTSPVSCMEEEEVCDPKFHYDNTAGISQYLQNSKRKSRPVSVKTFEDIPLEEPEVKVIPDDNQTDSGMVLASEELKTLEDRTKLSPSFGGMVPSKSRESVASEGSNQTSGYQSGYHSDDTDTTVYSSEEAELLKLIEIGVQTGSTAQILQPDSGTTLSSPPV

This assay concerns the target Vascular endothelial growth factor receptor 2 (Homo sapiens) (UniProt P35968). The assay is described as follows: Biochemical primary assay, inhibitors of H. sapiens VEGFR2, LANCE Ultra time-resolved FRET readout, NPC library (AID 1117353). Particulars: LANCE Ultra TR-FRET kinase assay; series mostly up to 20 µM.
On to `Cc1ccc([N+](=O)[O-])[c]2c1[O][Hg]2`, for which the call was inactive. Then `O=C(CCl)c1ccc(Cl)cc1Cl`, with “inactive”. With `C=C(C)[C@H]1Cc2c(ccc3c2O[C@@H]2COc4cc(OC)c(OC)cc4[C@@H]2C3=O)O1`, the result was inactive.
